# Compounds with a hit are over-represented: about 2.4% of the library has one in this group of screens.
# Pol iota inh = blocks human DNA polymerase iota activity; 390,000 tested, 1% active; Potency, µM (series often up to 115 µM), for the others: top-dose activity, negative = inhibition, most hits filed as inhibitors; Pol iota fluorescent replication assay, 10 min
#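 Pol iota at 10 nM preincubated 15 min with compounds at room temperature; reaction started with fluorescent substrate, 50 nM final. Fluorescence read kinetically at 0 and 10 min; buffer-only wells as negative control.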
# POLB inh = blocks human DNA polymerase beta activity; P06746; Pol beta primer extension/strand displacement, fluorescence kinetic; Potency, µM (highest dose often 114 µM), for the others: at the top dose activity change, negative = inhibition, hits mostly inhibitors; 340,000 tested, 1.3% active; AID 485314; also: % is scaled to controls: 0 for no effect and ±100 for the full control effect
#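 Pol beta (10 nM) was preincubated with compound for 15 min at room temperature. The reaction was then started with 50 nM substrate and read immediately and after a further 10 min at room temperature.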
# Pol kappa inh = DNA polymerase kappa (human) inhibition; purified Pol kappa, fluorescent DNA synthesis assay, 10 min; AID 588579; Potency, µM (series often up to 107 µM), for the others: at the highest dose activity, negative = inhibition, hits mostly inhibitors; 400,000 tested, 0.53% active; Q9UBT6; also: % is scaled to controls: 0 for no effect and ±100 for the full control effect
#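 Here, compound and 10 nM enzyme are combined for 15 min at room temperature; adding 50 nM substrate (final) starts DNA synthesis, tracked by fluorescence at 0 and 10 min against buffer-only wells.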
# FEN1 inhibitor = blocks human flap endonuclease 1; P39748; Recombinant FEN1 flap cleavage, fluorescence, 15 min; Potency, µM (highest dose often 114 µM), for the others: top-dose activity change, negative = inhibition, most hits filed as inhibitors; 390,000 tested, 0.35% active; also: % is scaled to controls: 0 for no effect and ±100 for the full control effect; nearly all actives have a fitted effect of over 65% in size
# Target sequence (P39748 whole entry, looked up): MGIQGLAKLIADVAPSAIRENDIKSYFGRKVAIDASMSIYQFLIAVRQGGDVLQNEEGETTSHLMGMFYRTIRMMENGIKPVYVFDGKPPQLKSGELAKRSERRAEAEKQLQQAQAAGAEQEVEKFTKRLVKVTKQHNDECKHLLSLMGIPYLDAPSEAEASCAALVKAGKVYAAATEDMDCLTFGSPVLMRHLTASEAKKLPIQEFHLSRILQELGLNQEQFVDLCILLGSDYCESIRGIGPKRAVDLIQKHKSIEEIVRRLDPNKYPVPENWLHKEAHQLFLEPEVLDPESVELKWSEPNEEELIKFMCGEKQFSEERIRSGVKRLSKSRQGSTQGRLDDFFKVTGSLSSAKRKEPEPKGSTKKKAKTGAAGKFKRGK
#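 Compounds are tested as a concentration series against 10 nM FEN1; after a 15 min room-temperature preincubation, 50 nM substrate starts cleavage, with plate reads at 0 and 15 min. Normalized responses are fitted by a Hill equation.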
# WRN helicase inh = WRN helicase (human) inhibition | Potency, µM (doses to about 114 µM), for inactives: at the top dose activity change, negative = inhibition, hits mostly inhibitors | AID 651768 | WRN helicase unwinding, fluorescent forked duplex, kinetic | Q14191 | 360,000 tested, 0.46% active; also: % is scaled to controls: 0 for no effect and ±100 for the full control effect; nearly all actives have a fitted effect of over 55% in size
#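 WRN at 20 nM final preincubated with compound 15 min at room temperature; reaction started with 100 nM fluorophore/quencher forked duplex oligonucleotide and 2 mM ATP final. Unwinding followed kinetically by red fluorescence (ex 525, em 598 nm).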
# POLH inh = DNA polymerase eta (human) inhibition; recombinant Pol eta, fluorescent DNA replication assay; Q9Y253; Potency, µM (doses to about 114 µM), without a hit: at the highest dose activity change, negative = inhibition, usual class: inhibitors; 390,000 tested, 1.2% active; also: % is scaled to controls: 0 for no effect and ±100 for the full control effect
#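 Fluorescent replication assay: 50 nM final substrate added after a 15 min room-temperature compound preincubation with 10 nM enzyme. Signal taken at 0 min and again at 10 min.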
# Numbers without * were called inactive; ? = inconclusive; . = no result given; ! = repeats disagree; [ ] = dose if it differs, or a comment. Calls follow the shape of the dose curve; as a rule, active = well fitted curve in the direction sought with a large enough effect; inconclusive = small, poorly fitted or top-dose-only effect, or another doubt; inactive = no such curve, though single readings can be large; an effect the other way counts as inactive or inconclusive. Potency is read from the fitted curve at half-maximal effect.
SMILES,Pol iota inh,POLB inh,Pol kappa inh,FEN1 inhibitor,WRN helicase inh,POLH inh
Cc1ccc(Nc2nc(C)cc(C)n2)c(C(=O)O)c1,14%,26%,-5%[60.1 µM],-6%,.,-9%
CC(=O)Nc1ccc(OCC(O)CN2CCN(c3ccc(C)c(Cl)c3)CC2)cc1 (stereo unspecified),89µM*,6%,-5%,0%,-1%,-10%
Cc1c(NC(=O)c2ccc3nsnc3c2)cccc1[N+](=O)[O-],25µM*,15%,?,-16%,-2%,2%
COC(=O)CCC(=O)OC1(C)C(=O)C=C2C=C(C3CC3)N(CCCOC(C)C)C=C2C1=O (stereo unspecified),?,22%,-33%,0%,-3%[57.1 µM],89µM*
COCCn1c(C)cc(O)c(C(c2ccccc2Cl)N2CCN(c3ccccc3)CC2)c1=O (stereo unspecified),-5%,0%,-8%[60.1 µM],13%,.,-12%
COc1ccccc1C(=O)NCC(=O)N/N=C/c1cc(Br)ccc1OC(=O)/C=C\c1ccco1,?,-5%,32µM*,?,1%[11.6 µM],-8%
COCCOC(=O)N1CCN(/[N+]([O-])=N/Oc2ccc([N+](=O)[O-])cc2[N+](=O)[O-])CC1,-9%,.,7%,-1%,.,.
CCCCCCNC(=O)N[C@@H](C(=O)NCCC[C@H]1CN2C(=NC[C@@H]2Cc2ccccc2)N1CCc1cccc(OC)c1)C(C)C,25µM*,12%,-7%,4%,-7%,-2%
O=C(CCc1nc(-c2ccccc2F)no1)Nc1cccc(C(F)(F)F)c1,-8%,2%,0%,-4%,.,-25%
Cc1nnc(SCC(=O)Nc2sccc2C(N)=O)s1,?,.,-13%,-14%,-6%,-12%
CN(C)c1ccc(/C=C2\SC(=O)N(CCc3nnc(N)s3)C2=O)cc1,50µM*,?,-18%,2%,-12%,-11%
COc1ccc(-c2csc3nc(C(C)(C)C)oc(=O)c23)cc1OC,9%,-27%,-9%,1%,7%,-28%
CCOc1ccc(NC(=O)/C(C#N)=C/c2cn(CC(=O)O)c3ccccc23)cc1,99%,-9%,-17%,11%,-21%,-18%
CCOc1ccc(NC(=O)CSC2=Nc3ccccc3C3=NC(Cc4ccccc4)C(=O)N23)cc1 (stereo unspecified),-2%,-1%,-2%[60.1 µM],-13%,.,-4%
COc1ccc(-c2cc(C(F)(F)F)nc(SCC(=O)NCCc3ccc(OC)c(OC)c3)n2)cc1,-3%,19%,3%,-2%,.,4%
CCOc1cc(/C=C(\C#N)c2nc3ccccc3[nH]2)ccc1OC(C)C(=O)O (stereo unspecified),-13%,4%,-11%,-1%,-18%,-5%
O=C(NCCc1ccccc1Cl)c1sc2ncccc2c1-n1cccc1,6%,-18%,-9%[60.1 µM],-1%,.,-6%
O=c1c2ccccc2nc(COc2ccccc2)n1/N=C/c1ccc(O)c(O)c1,?,?,?,-4%,?,32µM*
COc1ccccc1C(=O)Nc1ccccc1OCc1cc(=O)n2ccccc2n1,10%,-1%,-6%[60.1 µM],13%,.,-22%
O=c1c([N+](=O)[O-])c(O)c2ccccc2n1Cc1ccccc1,6%,7%,-16%,11µM*,-11%,-12%
CCCCNC(=O)CSc1nc2cc3c(cc2c(=O)n1CCCC(=O)NCc1ccc2c(c1)OCO2)OCO3,89µM*,38%,-5%[60.1 µM],-9%,.,-5%
O=C(Nc1cnn(Cc2ccc(F)cc2)c1)C(c1ccccc1)c1ccccc1,79µM*,4%,-5%,-1%,-8%,-9%
Cc1cccn2c(=O)c3cc(S(=O)(=O)c4ccccc4)c(=N)n(Cc4ccco4)c3nc12,4%,8.9µM*,-30%,4%,-10%,-1%
CC(C)(C)OC(=O)NS(=O)(=O)Nc1ccccc1Br,-17%,.,-7%,-11%,.,.
Cc1ccc2ccc3cc(C(=O)Nc4ccc(C)c(F)c4)nc3c2[nH]1,89µM*,?,-15%,-16%,.,-11%
CCN(CC)c1ccc2c(C)c(Cl)c(=O)oc2c1,9%,-11%,-24%,-6%,-8%,0%

# Screens: PubChem, National Center for Advancing Translational Sciences (NCATS)
